Activity calls are given as the source filed them. How the source made its calls: active means hit-call score of the fitted dose curve at least 0.9, where 1 is the maximum; inactive means score below 0.9.
Legend:
[1] = read-out: Macrophage colony-stimulating factor (MCSF), CSF1 (gene 1435); assay: BSK_hDFCGF_MCSF: BioMAP Diversity Plus: hDFCGF Assay for Macrophage colony-stimulating factor (MCSF) Biomarker Activity (AID 2283060); conditions: primary human foreskin fibroblasts; actives raise or lower the signal
Summary of the method: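 Human foreskin fibroblast primary cultures; M-CSF measured by ELISA 24 hours after chemical dosing. Bidirectional fitting relative to DMSO, with overt cytotoxicity tracked by parallel SRB total-protein staining (0.1% SRB, 10% TCA fixation, 560 nm).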

[2] = BSK_hDFCGF_SRB: Viability Assessment in the BioMAP Diversity Plus: hDFCGF Assay (AID 2283061); conditions: primary human foreskin fibroblasts;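 further: cells exposed to compound for 24 h before the read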
Summary of the method: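 Human foreskin fibroblasts in 96-well plates were treated 24 h. Total protein was measured by 0.1% SRB staining after 10% TCA fixation, read at 560 nm. Data were fitted bidirectionally against DMSO.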

[3] = read-out: TIMP metallopeptidase inhibitor 1 (TIMP1), TIMP1 (gene 7076); assay: BSK_hDFCGF_TIMP1: BioMAP Diversity Plus: hDFCGF Assay for TIMP metallopeptidase inhibitor 1 (TIMP1) Biomarker Activity (AID 2283062); conditions: primary human foreskin fibroblasts; actives raise or lower the signal
Summary of the method: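 Human foreskin fibroblast primary cultures dosed for 24 h; secreted/surface TIMP-1 quantified by ELISA. Bidirectional curve fitting against DMSO baseline; cytotoxicity tracked in parallel cultures by SRB total-protein staining.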

[4] = read-out: Monokine induced gamma interferon (MIG), CXCL9 (gene 4283); assay: BSK_hDFCGF_MIG: BioMAP Diversity Plus: hDFCGF Assay for Monokine induced gamma interferon (MIG) Biomarker Activity (AID 2283063); conditions: primary human foreskin fibroblasts; actives raise or lower the signal
Summary of the method: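 MIG/CXCL9 measured by ELISA 24 h after dosing primary human skin fibroblasts. Activity fitted in both directions against DMSO controls. Cytotoxicity was checked in parallel cultures by SRB staining read at 560 nm.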

[5] = read-out: Matrix Metallopeptidase 1 (MMP1), MMP1 (gene 4312); assay: BSK_hDFCGF_MMP1: BioMAP Diversity Plus: hDFCGF Assay for Matrix Metallopeptidase 1 (MMP1) Biomarker Activity (AID 2283064); conditions: primary human foreskin fibroblasts; actives raise or lower the signal
Summary of the method: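 ELISA read-out of MMP1 from human foreskin fibroblasts (primary skin cells), 24 h post-dose. Gain or loss of signal was fitted bidirectionally versus DMSO negative control; cytotoxicity was checked by SRB in parallel cultures.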

[6] = read-out: Vascular cell adhesion molecule 1 (VCAM1), VCAM1 (gene 7412); assay: BSK_hDFCGF_VCAM1: BioMAP Diversity Plus: hDFCGF Assay for Vascular cell adhesion molecule 1 (VCAM1) Biomarker Activity (AID 2283065); conditions: primary human foreskin fibroblasts; actives raise or lower the signal;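 on AC50: VCAM-1 protein level quantified by ELISA after 24 h chemical exposure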
Summary of the method: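 Human foreskin fibroblast primary cells dosed with chemical, VCAM-1 measured by ELISA at 24 h. Bidirectional curve fitting relative to DMSO as negative control/baseline.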

[7] = read-out: Plasminogen activator inhibitor-1 (PAI1), SERPINE1 (gene 5054); assay: BSK_hDFCGF_PAI1: BioMAP Diversity Plus: hDFCGF Assay for Plasminogen activator inhibitor-1 (PAI1) Biomarker Activity (AID 2283066); conditions: primary human foreskin fibroblasts; actives raise or lower the signal
Summary of the method: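 Fibroblasts from human foreskin were treated with test chemical. After 24 h, PAI-1 was measured by ELISA. Activity was fitted in both directions relative to DMSO.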

[8] = read-out: Intercellular Adhesion Molecule 1 (ICAM1), ICAM1 (gene 3383); assay: BSK_KF3CT_ICAM1: BioMAP Diversity Plus: KF3CT Assay for Intercellular Adhesion Molecule 1 (ICAM1) Biomarker Activity (AID 2283067); conditions: primary human keratinocytes with fibroblasts; actives raise or lower the signal
Summary of the method: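 Human keratinocyte–foreskin fibroblast co-culture was treated for 24 h. Cell-surface ICAM-1 was quantified by ELISA, fitted bidirectionally relative to DMSO. Cytotoxicity was checked in parallel cultures by SRB total-protein staining.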

[9] = read-out: Interferon-gamma inducible Protein 10 (IP10), CXCL10 (gene 3627); assay: BSK_KF3CT_IP10: BioMAP Diversity Plus: KF3CT Assay for Interferon-gamma inducible Protein 10 (IP10) Biomarker Activity (AID 2283068); conditions: primary human keratinocytes with fibroblasts; actives raise or lower the signal
Summary of the method: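 Signal is secreted/surface IP-10 by ELISA in a human primary skin co-culture of keratinocytes and foreskin fibroblasts, taken 24 h post-dosing; DMSO served as negative control.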

[10] = BSK_KF3CT_SRB: Viability Assessment in the BioMAP Diversity Plus: KF3CT Assay (AID 2283069); conditions: primary human keratinocytes with fibroblasts;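 further: total protein by sulforhodamine B staining as a cytotoxicity measure; read 24 h after compound addition; fitted for both signal gain and loss against DMSO baseline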
Summary of the method: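 SRB read-out at 560 nm (0.1% stain, TCA-fixed cells) gauges overt cytotoxicity in a human skin keratinocyte–fibroblast co-culture 24 h post-dosing. Signal change was fitted bidirectionally relative to DMSO control.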

| Compound | outcome [1] | outcome [2] | outcome [3] | outcome [4] | outcome [5] | AC50 [6] | outcome [7] | outcome [8] | outcome [9] | outcome [6] | outcome [10] | AC50 [1] | AC50 [4] | AC50 [2] | AC50 [3] | AC50 [5] | AC50 [7] | AC50 [9] |
| --- | --- | --- | --- | --- | --- | --- | --- | --- | --- | --- | --- | --- | --- | --- | --- | --- | --- | --- |
| Nc1ccccc1N | inactive | inactive | inactive | inactive | inactive | 6.75 µM (active) | inactive | inactive | inactive |  |  |  |  |  |  |  |  |  |
| Cc1cccc([N+](=O)[O-])c1C | inactive | inactive | inactive | inactive | inactive |  | inactive | inactive | inactive | inactive |  |  |  |  |  |  |  |  |
| CCCCCC(=O)O | inactive | inactive | inactive | inactive | inactive |  | inactive | inactive | inactive | inactive |  |  |  |  |  |  |  |  |
| O=C(OCCCCCOC(=O)c1ccccc1)c1ccccc1 | inactive | inactive | inactive | inactive | inactive |  | inactive | inactive | inactive | inactive |  |  |  |  |  |  |  |  |
| CC=Cc1ccc(O)c(OC)c1 | inactive | inactive | inactive | inactive | inactive |  | inactive | inactive | inactive | inactive | inactive |  |  |  |  |  |  |  |
| CCOc1ccc2c(c1)C(C)=CC(C)(C)N2 |  | inactive | inactive |  | inactive | 3.97 µM (active) | inactive | inactive | inactive |  |  | 6.14 µM (active) | 16.4 µM (active) |  |  |  |  |  |
| COc1ccc(C)cc1N | inactive | inactive | inactive | inactive | inactive |  | inactive | inactive | inactive | inactive |  |  |  |  |  |  |  |  |
| Nc1ccc2c(c1)C(=O)c1ccccc1C2=O | inactive | inactive | inactive | inactive | inactive |  | inactive | inactive | inactive | inactive |  |  |  |  |  |  |  |  |
| CCc1c(C(=O)NN2CCCCC2)nn(-c2ccc(Cl)cc2Cl)c1-c1ccc(Br)cc1 |  |  |  |  |  | 3.82 µM (active) |  | inactive |  |  |  | 3.75 µM (active) | 4.28 µM (active) | 2.85 µM (active) | 3.54 µM (active) | 3.03 µM (active) | 2.3 µM (active) | 13.1 µM (active) |
| O=c1[nH]cc(F)c(=O)[nH]1 | inactive | inactive | inactive | inactive | inactive |  | inactive | inactive | inactive | inactive |  |  |  |  |  |  |  |  |
| CC(C)c1ccc(C(=O)N=C(N)N)cc1S(C)(=O)=O | inactive | inactive | inactive | inactive | inactive |  | inactive | inactive | inactive | inactive | inactive |  |  |  |  |  |  |  |

From PubChem BioAssay (EPA / NIEHS)
